Screening data from PubChem.
Ba/F3 V617F tox – lowers viability of Ba/F3 cells expressing EpoR and JAK2V617F | AID 1446 | ATP luminescence | inhibition, % at 5.6 µM | hit rate 1.1% among 220,000;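 active = inhibition above the campaign mean plus 3 SD over all tested compounds, cut at about 24% in these data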;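 also: cytokine-independent growth of Ba/F3 cells driven by EpoR plus mutant JAK2; 0% = DMSO-treated cells and 100% = JAK inhibitor I control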
BaF3 tox – parental Ba/F3 viability inhibition as JAK2V617F counter-screen; CellTiter-Glo ATP luminescence; inhibition, % at 5.6 µM; hit rate 1.1% among 220,000; AID 1486;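 active = inhibition above a per-campaign cutoff, the mean inhibition of all tested compounds plus 3 SD, cut at about 27% in these data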;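 also: 0% = DMSO wells and 100% = JAK Inhibitor I control wells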
GPR7 antag – human neuropeptides B/W receptor 1 antagonism; P48145; GPR7-expressing cells, fluorescence antagonist assay; inhibition, % at 4.4 µM; hit rate 1.1% among 290,000; in the data active = inhibition above about 16%, passing the limit was not always enough;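 also: cells stimulated with the agonist NPW; 0% = agonist with vehicle and 100% = vehicle without agonist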
Target sequence (P48145 whole entry, looked up): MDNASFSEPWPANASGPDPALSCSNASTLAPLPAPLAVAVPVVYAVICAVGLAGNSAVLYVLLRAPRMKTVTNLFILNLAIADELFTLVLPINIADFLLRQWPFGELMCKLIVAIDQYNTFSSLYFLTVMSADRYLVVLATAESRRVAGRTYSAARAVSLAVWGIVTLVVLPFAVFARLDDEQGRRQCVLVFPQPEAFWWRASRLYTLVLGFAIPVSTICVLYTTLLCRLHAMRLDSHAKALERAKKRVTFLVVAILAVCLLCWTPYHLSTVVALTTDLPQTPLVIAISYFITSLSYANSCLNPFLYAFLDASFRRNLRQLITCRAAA
IEC-6 cytotox – kills IEC-6 intestinal cells in KLF5 counter-screen. IEC-6 cytotoxicity, luminescence viability. AID 1825. hit rate 0.78% among 290,000. inhibition, % at 5 µM;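 also: 0% = plate median of test compound wells and 100% = cytotoxic reference compound wells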
FID counter – displaces DNA intercalator in HCV helicase counter-screen; DNA fluorescent intercalator displacement, fluorescence; inhibition, % at 7.9 µM; hit rate 0.17% among 290,000; AID 1845; in the data active = inhibition above about 37%;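 also: 0% = vehicle and 100% = reference compound; higher means more ethidium bromide displaced from hairpin DNA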
KLF5 inhibitor – inhibitors of KLF5 expression. DLD-1 KLF5 promoter-luciferase reporter, luminescence. inhibition, % at 5 µM. hit rate 0.23% among 290,000. AID 1700;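 active = inhibition above a per-plate limit of that plate's mean compound inhibition plus 3 SD, cut at about 60% in these data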;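 also: 0% = DMSO wells and 100% = LY294002 at 200 µM; higher means less KLF5 promoter-driven luciferase light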
IEC-6 cytotox cf – IEC-6 cytotoxicity, confirmation assay; AID 1907; inhibition, % at 5 µM; hit rate 63% among 1,900; IEC-6 rat intestinal epithelial viability, luminescence; shares compounds with IEC-6 cytotox;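 also: 0% = vehicle and 100% = reference cytotoxic drug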
* hit, by the source's call; . = no result given. An excerpt weighted towards active compounds, which were near 2.6% of everything screened. Rule as the data show it, unless noted: active = inhibition above about 22%; inactive = the rest.

SMILES | Ba/F3 V617F tox | BaF3 tox | GPR7 antag | IEC-6 cytotox | FID counter | KLF5 inhibitor | IEC-6 cytotox cf
COc1ccc(S(=O)(=O)N2N=C(C)Oc3ccccc3C2=O)cc1 | 85.5* | 76.2* | 16.9 | 67.5* | -8.5 | 54.7 | 45.4*
Cc1ccc2cccc(NS(=O)(=O)c3ccccc3)c2n1 | . | . | -5.1 | 99.4* | -11.8 | -1.0 | 100.4*
Cc1cc2oc(=O)cc(CN3CCC(C)CC3)c2cc1C | . | . | 3.2 | 1.6 | -9.6 | -27.2 | .
NNC(=O)c1cc2sccc2s1 | 80.5* | 77.8* | -6.8 | 63.3* | -1.2 | 22.1 | 6.1
NC(=NCc1ccccc1)c1cccc([N+](=O)[O-])c1 | . | . | -10.3 | 1.0 | 1.7 | -29.7 | .
COc1cc(OC)cc(C(=O)N/N=C(\C)CC(=O)Nc2ccccn2)c1 | . | . | 8.5 | 73.6* | -15.0 | 28.9 | 6.2
CC(=O)c1cccc(N(C(=O)c2ccco2)C(C(=O)NC2CCCC2)c2ccccc2F)c1 (configuration not stated) | . | . | -5.8 | 0.8 | -30.0 | -29.4 | .
CCOc1cc(N2CCOCC2)c(OCC)cc1NS(=O)(=O)c1ccc(Cl)s1 | 17.0 | 54.7* | -3.4 | 56.9* | -21.3 | 21.3 | 58.2*
Cc1[nH]c2ccccc2c1C(=O)COC(=O)Cn1c(C)nc2ccccc21 | 2.7 | 3.9 | -15.0 | -1.0 | -18.7 | -34.7 | .
Cc1ccc(NC(=S)NNC(=O)c2cccc([N+](=O)[O-])c2)cc1Cl | -1.3 | -3.3 | -9.6 | -11.5 | -2.4 | -29.1 | .
COc1cc(C2=NOC(C(=O)NCc3ccco3)C2)cc(OC)c1OC (configuration not stated) | 43.5* | 51.0* | 10.4 | 25.5* | -4.3 | 27.0 | 43.6*
COC(=O)c1ccc(NS(=O)(=O)c2cc(-c3cc(C)no3)ccc2OC)cc1 | . | . | 4.2 | 63.4* | -12.4 | 50.1 | 39.5*
COc1cc2ncnc(NCc3cccs3)c2cc1OC | 2.1 | 7.8 | -9.5 | 32.9* | 7.6 | 17.0 | 32.3*
O=[N+]([O-])c1ccc(S(=O)(=O)c2ccccc2)nc1 | . | . | 32.4 | 100.6* | -6.0 | 55.5 | 85.2*
CC1=[N+](C)c2c(ccc3cccnc23)C1(C)C | 72.0* | 62.6* | 28.1* | 26.5* | -8.6 | -45.8 | 33.1*
COc1ccc(CCNC(=O)C2C3CCC(C3)C2C(=O)O)cc1OC (configuration not stated) | . | . | -11.8 | 6.8 | 3.1 | 16.8 | .
CN(C)CCCN1C(=O)c2cccc3c([N+](=O)[O-])ccc(c23)C1=O | 94.9* | 79.0* | 15.3 | 38.8* | 41.2* | 10.2 | 26.9*
c1ccc(-c2nnc(CN3CCN(C(c4ccccc4)c4ccccc4)CC3)o2)cc1 | 0.4 | -2.3 | -25.2 | -7.3 | -19.8 | -15.7 | .
Cc1cccc(OCCN2C(=O)C(=O)c3cccc(C)c32)c1 | -1.4 | 4.9 | 4.8 | 2.3 | 0.8 | -20.1 | .
CC1CN(C(=O)N2CCOCC2)CCN1C(=O)N1CCOCC1 (configuration not stated) | -6.1 | 1.2 | -1.3 | -4.4 | 0.8 | -13.8 | .
Cn1c(=O)c2cc(S(=O)(=O)Nc3ccc4c(c3)OCO4)ccc2n(C)c1=O | 6.4 | 15.6 | 8.1 | 22.3* | 3.3 | -0.3 | 21.2
Cc1ccc2[nH]c(-c3ccccc3)cc(=O)c2c1 | 85.7* | 81.1* | 1.6 | 87.7* | 0.1 | 56.8 | 57.4*
CC(=O)/C(C#N)=C1\NC(=O)C(Cc2ccccc2C)S1 (configuration not stated) | 3.8 | 9.0 | -14.2 | 70.9* | -7.8 | 40.2 | 46.6*
Cc1nc2c(sc3nc4c(cc32)COC(C)(C)C4)c(=O)n1CC(=O)NCc1ccco1 | 76.0* | 79.2* | -1.3 | 62.9* | -9.5 | 51.6 | 37.6*
c1ccc2c(NCCc3c[nH]c4ccccc34)c3ccccc3nc2c1 | . | . | 12.3 | 22.4* | 21.3 | -18.8 | 15.7
SMILES | Ba/F3 V617F tox | BaF3 tox | GPR7 antag | IEC-6 cytotox | FID counter | KLF5 inhibitor | IEC-6 cytotox cf
O=S(=O)(c1ccc(Cl)cc1)N1CCC(c2nc3ccccc3[nH]2)CC1 | . | . | -11.5 | 30.6* | -12.3 | 3.2 | 28.3*
CCc1nnc(NS(=O)(=O)c2ccc(N/C=C(\C=O)c3nc4cc(Cl)ccc4o3)cc2)s1 | 0.0 | 6.4 | -0.8 | -1.3 | -12.4 | -13.3 | .
CC(=O)/C(C#N)=C1\NC(=O)C(Cc2ccccc2)S1 (configuration not stated) | -0.7 | 1.6 | -6.7 | 75.9* | -6.8 | 9.6 | 51.4*
Cc1ccc(N(C(=O)c2ccccn2)C2(C(=O)NC3CCCC3)CCCCC2)cc1 | -0.8 | 5.3 | 6.8 | -4.8 | -34.9 | -19.5 | .
CC(=O)Nc1ccc(NC2=C/C(=N/S(=O)(=O)c3cccs3)c3ccccc3C2=O)cc1 | 3.3 | 3.1 | -15.4 | 43.3* | 6.3 | -32.5 | 3.9
CCCC[C@H](CN[C@@H](CNC)[C@H](C)CC)NCCC12CCC(CC1)C2 | . | . | 33.4 | 38.7* | 32.3 | -22.2 | 102.1*
O=C(CCN1C(=O)c2ccccc2C1=O)NCc1ccc(Cl)cc1 | . | . | -7.2 | 4.3 | -7.9 | -3.6 | .
Cc1ccc(C)c(Cn2nnc3c(=O)[nH]c(C4CCN(S(=O)(=O)c5ccc(S(=O)(=O)NC6CC6)cc5)CC4)nc32)c1 | . | . | 0.5 | 1.0 | -42.6 | 11.5 | .
Cc1ccc2oc(C(=O)NCc3ncc(C)[nH]3)c(C)c2c1 | . | . | 2.2 | 33.8* | 8.1 | 3.5 | 21.0
N#CCCN1CCCN(CCC#N)CCN(CCC#N)CCCN(CCC#N)CC1 | . | . | -6.5 | -2.4 | -4.6 | -11.9 | .
COc1ccc(C2=NOC(C(=O)NCc3ccco3)C2)cc1 (configuration not stated) | -1.5 | 3.1 | 14.6 | 25.1* | -3.6 | 15.2 | 35.4*
Cc1ccc(OCC(=O)NNC(=S)NC(=O)C2CC2)c(C)c1 | . | . | -10.5 | 35.8* | -27.1 | 25.8 | 13.5
CC1CCN(Cc2nnnn2CCCC(=O)NCCc2cnn(C)c2)CC1 | . | . | -6.1 | 1.9 | -10.5 | 11.4 | .
Cc1ccccc1C(=O)/C(C#N)=N/Nc1c(C)n(C)n(-c2ccccc2)c1=O | 8.1 | 7.7 | -8.4 | 37.7* | -33.0 | 29.8 | 35.9*
O=C(CC(=O)N/N=C/c1ccc(Cl)cc1Cl)NCc1ccccc1 | 0.7 | 5.3 | -0.8 | 3.9 | -1.1 | -23.9 | .
CCCC(=O)N1CC(=O)Nc2ccc(Br)cc2C1c1ccc(F)cc1 (configuration not stated) | . | . | 0.6 | 3.1 | -21.4 | -9.1 | .
NNC(=O)c1cc(-c2cccs2)nc2ccccc12 | 3.6 | 4.1 | -13.4 | 31.8* | -12.7 | 26.5 | 2.8
CC(C)CNC(=O)NC(=O)COC(=O)COc1ccc(Cl)cc1Cl | 0.0 | 0.4 | -2.2 | 1.9 | -18.7 | -44.0 | .
C=CCN1C(=O)C(O)(CC(=O)c2ccco2)c2cc(Br)ccc21 (configuration not stated) | -0.4 | -0.6 | -5.0 | 87.1* | -2.7 | -3.1 | 23.0*
CCOCCCNC(=O)c1cc2c(s1)-c1ccccc1SC2 | . | . | -4.7 | 0.5 | -21.2 | 0.8 | .
O=C(COC(=O)CC1CC2CCC1C2)Nc1cccc(S(=O)(=O)NC2=NCCCCC2)c1 (configuration not stated) | -1.2 | 3.1 | -8.9 | 11.8 | -31.8 | -26.8 | .
Cc1ccc(-n2ncc(Br)c(Br)c2=O)cc1 | 101.2* | 106.0* | 5.8 | 101.7* | 1.2 | -5.1 | 29.8*
CN1CC(=O)N2C(c3cccc([N+](=O)[O-])c3)c3[nH]c4ccccc4c3C[C@H]2C1=O (some centres not stated) | . | . | 3.8 | 34.1* | -10.2 | 32.4 | 14.1
CCOC(=O)c1[nH]c(C)c(C(=O)N2CCN(c3ccccc3)CC2)c1C | 7.6 | 6.0 | -3.8 | -1.4 | -35.3 | -29.1 | .
CCn1c(SCC(=O)NCCc2ccccc2)nc2c(c1=O)SC(C)C2 (configuration not stated) | -3.4 | 1.6 | -5.3 | -5.9 | -11.3 | -21.5 | .
